# Records with an inconclusive call do not appear. Where a call stands in place of a potency, no number is given. A number with no mark means an inactive call. Activity calls are given as the source filed them. The call rests on the fitted dose curve; in most records, active means well fitted curve in the direction sought with a large enough effect; inconclusive means small, poorly fitted or top-dose-only effect, or another doubt; inactive means no such curve, though single readings can be large; an effect the other way counts as inactive or inconclusive.
# Tests used:
# [1] = P-glycoprotein substrates identified in KB-3-1 adenocarcinoma cell line, qHTS therapeutic library screen (AID 1346986); further: nearly all actives have a fitted effect of over 60% in size
# Procedure, shortened: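 Dose-response cytotoxicity, KB-3-1 vs P-gp-high KB-8-5-11, no colchicine in assay medium. Read: CellTiter-Glo at 72 h.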
# [2] = P-glycoprotein substrates identified in KB-8-5-11 adenocarcinoma cell line, qHTS therapeutic library screen (AID 1346987); further: nearly all actives have a fitted effect of over 65% in size; on activity change, negative = cytotoxicity: series mostly up to about 44 µM
# Procedure, shortened: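 In this qHTS, P-gp-rich KB-8-5-11 cells received library compounds across a concentration range. Viability was quantified by luminescence after 72 h at 37 degree C.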
# [3] = test system: Zika virus NS2B-NS3 protease (unlinked complex); assay: Primary screen GU Rhodamine qHTS for Zika virus inhibitors: Unlinked NS2B-NS3 protease assay (AID 1347159); further: nearly all actives have a fitted effect of over 60% in size
# Procedure, shortened: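 In dose–response format, inhibition of unlinked protease (25 nM) was measured with 1.5 microM bis-peptide Rhodamine110 substrate. Aprotinin served as the intraplate control.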
# [4] = test system: Zika virus NS2B-NS3 protease (linked construct); assay: Primary screen NINDS Rhodamine qHTS for Zika virus inhibitors (AID 1347160); further: nearly all actives have a fitted effect of over 55% in size; further: potency means the concentration at half of the fitted maximal effect
# Procedure, shortened: (§1)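 Each compound, titrated, sat 15 min with 25 nM linked protease before 1.5 microM Rhodamine110 substrate went in. Fluorescence gain over the next 15 min, in pH 8.0 Tris with Tween 20, gave Hill-fitted curves.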
# [5] = Confirmatory screen GU Rhodamine qHTS for Zika virus inhibitors qHTS (AID 1347157); further: potency means the concentration at half of the fitted maximal effect; nearly all actives have a fitted effect of over 70% in size
# Procedure, shortened: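 A qHTS format was used, with compound concentrations ranging up to 114 microM. Each compound was preincubated with 25 nM NS2B-NS3 protease, and the substrate was then added at 1.5 microM. Curves were fitted with a 4-parameter Hill model.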
# [6] = Confirmatory screen NINDS Rhodamine qHTS for Zika virus inhibitors (AID 1347161); further: potency means the concentration at half of the fitted maximal effect; nearly all actives have a fitted effect of over 60% in size
# Procedure, shortened: as §1
# [7] = test system: Zika virus NS2B-NS3 protease (linked); assay: 384 well plate NINDS AMC confirmatory qHTS for Zika virus inhibitors (AID 1347163); further: potency means the concentration at half of the fitted maximal effect; nearly all actives have a fitted effect of over 50% in size
# Procedure, shortened: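 Enzyme (5, 30 or 60 nM final) first met test compounds for ~15 min. The AMC-tagged peptide Ac-VKTGKR-AMC followed at 30 microM. Fluorescence was then recorded at 25 min and scaled against no-enzyme and no-inhibitor wells.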
# [8] = test system: Zika virus NS2B-NS3 protease (linked construct); assay: 384 well plate NINDS Rhodamine confirmatory qHTS for Zika virus inhibitors (AID 1347164);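 further: fluorescence from protease cleavage of Ac-LKRR-rhodamine 110 substrate; potency means the concentration at half of the fitted maximal effect; nearly all actives have a fitted effect of over 65% in size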
# Procedure, shortened: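 Enzyme (final 5/30/60 nM) + cpd (DMSO), ~15 min; add Ac-LKRR-Rd 10 microM final; 25 min RT, dark; FI ex 485/em 538; normalized to no-enzyme, no-inhibitor ctrls; aprotinin intraplate ctrl.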
# [9] = Vero cells viability qHTS for Zika virus inhibitors (AID 1347167)
# Procedure, shortened: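 Luminescent ATP readout (CellTiter Glo) after 30 min at 37 degrees C gives viability; cells in DMEM + 4% FBS were treated 24 to 48 hours with compound, following overnight attachment.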
smiles,measurement,setting,value
C[C@@H]1O[C@@H](O[C@H]2[C@H](O[C@H]3[C@H](O[C@H]4CC[C@@]5(C)C(CC[C@]6(C)C5CC=C5[C@@H]7CC(C)(C)C[C@@H](O)[C@]7(C)CC[C@]56C)[C@@]4(C)CO)O[C@H](C(=O)O)[C@@H](O)[C@@H]3O)O[C@H](CO)[C@H](O)[C@@H]2O)[C@H](O)[C@H](O)[C@H]1O (stereo partly drawn),outcome,[1],inactive [at 9.29 µM]
same,outcome,[2],inactive [at 9.29 µM]
same,Potency,[3],inactive
CC1=CC(=O)CC(C)(C)[C@@]1(O)/C=C/C(C)O[C@@H]1O[C@H](CO)[C@@H](O)[C@H](O)[C@H]1O (stereo partly drawn),Potency,[1],inactive
same,Potency,[2],inactive
same,Potency,[3],inactive
same,Potency,[4],inactive
CC(C)=CCc1cc(O[C@@H]2O[C@H](CO[C@@H]3OC[C@](O)(CO)[C@H]3O)[C@@H](O)[C@H](O)[C@H]2O)ccc1O,Potency,[1],inactive
same,Potency,[2],inactive
same,Potency,[3],inactive
CC(=O)N[C@H](Cc1c[nH]c2ccccc12)C(=O)OCc1cc(C(F)(F)F)cc(C(F)(F)F)c1,Potency,[1],inactive
same,Potency,[2],inactive
same,Potency,[3],inactive
same,Potency,[4],inactive
CC(=O)OC1CC2(C)C(CCC(C)C23Cc2c(O)cc4c(c2O3)CNC4=O)C(C)(C)C1O (stereo not drawn),Potency,[1],inactive
same,Potency,[2],inactive
same,Potency,[3],inactive
same,Potency,[4],inactive
COC(=O)C1=COC(O[C@@H]2O[C@H](CO)[C@@H](O)[C@H](O)[C@H]2O)/C(=C\COC(=O)/C=C/c2ccccc2)C1CC(=O)OCCc1ccc(O)cc1 (stereo partly drawn),Potency,[1],inactive
same,Potency,[2],inactive
same,Potency,[3],inactive
same,Potency,[4],inactive
C=C(CCO[C@@H]1O[C@H](CO)[C@@H](O)[C@H](O)[C@H]1O)C(=O)O,Potency,[1],inactive
same,Potency,[2],inactive
same,Potency,[3],inactive
same,Potency,[4],inactive
CCCCNc1nc(N)c2[nH]c(=O)n(Cc3ccc(OCCN(C)C)nc3)c2n1,Potency,[1],inactive
same,Potency,[2],inactive
same,Potency,[3],inactive
same,Potency,[4],inactive
CC(C)=CCC[C@](C)(O[C@@H]1O[C@H](CO[C@@H]2O[C@@H](CO)[C@H](O)[C@H]2O)[C@@H](O)[C@H](O)[C@H]1O)[C@H]1CC[C@]2(C)[C@@H]1[C@H](O)C[C@@H]1[C@@]3(C)CC[C@H](O[C@@H]4O[C@H](CO)[C@@H](O)[C@H](O)[C@H]4O[C@@H]4O[C@H](CO)[C@@H](O)[C@H](O)[C@H]4O)C(C)(C)[C@@H]3CC[C@]12C,Potency,[1],inactive
same,Potency,[2],inactive
same,Potency,[3],inactive
same,Potency,[4],inactive
NC(=O)[C@H](Cc1ccccc1)NC(=O)[C@H](CCCN=C(N)N)NC(=O)C12CC3CC(CC(C3)C1)C2,outcome,[1],inactive [at 9.29 µM]
same,outcome,[2],inactive [at 9.29 µM]
same,"activity change, negative = inhibition",[3],-7.71% [at 19.1 µM]
OC[C@H]1O[C@@H](OCc2ccccc2)[C@H](O[C@@H]2OC[C@@H](O)[C@H](O)[C@H]2O)[C@@H](O)[C@@H]1O,Potency,[1],inactive
same,Potency,[2],inactive
same,Potency,[3],inactive
same,Potency,[4],inactive
CC(C)CC(c1c(O)c(C=O)c(O)c(C=O)c1O)C1CCC(C)(O)C2CC(C(C)(C)O)CCC12C (stereo not drawn),Potency,[1],inactive
same,Potency,[2],inactive
same,Potency,[5],3.41 µM (active)
same,Potency,[4],5.01 µM (active)
same,Potency,[6],3.41 µM (active)
same,Potency,[7],50.1 µM (active)
same,Potency,[8],15.8 µM (active)
same,outcome,[9],inactive
C[C@H]1CC(=O)C2=C(C1)C(O)C(O)[C@@]1(O)[C@H]2C(=O)c2cccc(O)c2[C@@H]1O (stereo partly drawn),Potency,[1],inactive
same,Potency,[2],inactive
same,Potency,[3],inactive
same,Potency,[4],inactive
Cc1cccc(-c2nn3c(c2-c2ccnc4ccc(C(N)=O)cc24)CCC3)n1,Potency,[1],inactive
same,Potency,[2],inactive
same,Potency,[3],inactive
same,Potency,[4],inactive
CC1(C)CC[C@]2(C(=O)O[C@@H]3O[C@H](CO[C@@H]4O[C@H](CO)[C@@H](O)[C@H](O)[C@H]4O)[C@@H](O)[C@H](O[C@@H]4O[C@H](CO)[C@@H](O)[C@H](O)[C@H]4O)[C@H]3O)CC[C@]3(C)C(=CCC4[C@@]5(C)CC[C@H](O[C@@H]6OC[C@@H](O)[C@H](O)[C@H]6O)[C@@](C)(C(=O)O)C5CC[C@]43C)[C@@H]2C1 (stereo partly drawn),outcome,[1],inactive [at 9.29 µM]
same,"activity change, negative = cytotoxicity",[2],2.51% [at 9.29 µM]
same,Potency,[3],inactive
same,Potency,[4],inactive
Cc1noc2c1-c1ccccc1C(c1ccc(Cl)cc1)=N[C@H]2CC(N)=O,Potency,[1],inactive
same,Potency,[2],inactive
same,Potency,[3],inactive
same,Potency,[4],inactive
COC(=O)C1=COC(O[C@@H]2O[C@H](COC(=O)/C=C/c3ccc(O)cc3)[C@@H](O)[C@H](O)[C@H]2O)C2C(CO)=CCC12 (stereo partly drawn),Potency,[1],inactive
same,Potency,[2],inactive
same,Potency,[3],inactive
same,Potency,[4],inactive
CC(C)=CCC/C(C)=C/CO[C@@H]1O[C@H](CO[C@@H]2O[C@@H](CO)[C@H](O)[C@H]2O)[C@@H](O)[C@H](O)[C@H]1O,Potency,[1],inactive
same,Potency,[2],inactive
same,Potency,[3],inactive
same,Potency,[4],inactive
